# Results filed as inconclusive are left out. Calls of active or inactive are those of the source. Unless noted, the limit is not given here; nearly all actives have AC50 up to about 30 µM. Where a SMILES comes first, the peptide text is derived from it. [ ]: non-standard residue; d: D form. The star is where a group is joined. Sta = CC(C)C[C@H](N)[C@@H](O)CC(=O)O; Isovaleryl = CC(C)CC(=O)*
# Experiments:
# [1] = growth inhibition of DIPG glioma cells, dose response, cell-based, SU-DIPG-IV, MIPE4.0, CellTiter-Glo, qHTS (AID 1347063); conditions: SU-DIPG-IV viability, CellTiter-Glo ATP luminescence;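 also: compound exposure lasted 48 hours before the viability readout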
# [2] = growth inhibition of DIPG glioma cells, dose response, cell-based, SU-DIPG-XIII, MIPE5.0, CellTiter-Glo, qHTS (AID 1347064; cut-off not given, nearly all actives have AC50 up to about 23 µM;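 as to AC50: cells exposed to compound for 48 hours before the viability read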); conditions: SU-DIPG-XIII viability, CellTiter-Glo ATP luminescence
# [3] = viability loss in pontine glioma line – cell-based, SU-DIPG-XXV, MIPE5.0, CellTiter-Glo, qHTS, dose response (AID 1347065; cut-off not given, nearly all actives have AC50 up to about 26 µM;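 also: cells exposed to compound for 48 hours before ATP readout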); conditions: CellTiter-Glo ATP luminescence
# [4] = LFS_MB_P medulloblastoma growth inhibition, cell-based, chromothripsis tumors, cisplatin or BGB combos (AID 1671449; in the data active = inhibition above about 80%;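 also: cells exposed for 96 hours; 0% = vehicle DMSO and 100% = killing by high DMSO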); conditions: LFS_MB_P medulloblastoma cells
# [5] = HDN33 neuroblastoma growth inhibition, cell-based, chromothripsis tumors, cisplatin or BGB combos (AID 1671450; in the data active = inhibition above about 80%;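 also: cells exposed to compound for four days; 0% = vehicle DMSO and 100% = cell killing by high DMSO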); conditions: HDN33 neuroblastoma cells, stronger effect = higher value
# [6] = ICB984 medulloblastoma cell growth inhibition, synergistic combos for chromothripsis tumors, cisplatin or BGB combos (AID 1671451; call rule not given here;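 also: cells exposed for 96 hours before readout; 0% = vehicle DMSO and 100% = killing by high DMSO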); conditions: ICB984 medulloblastoma cells, drug combinations, stronger effect = higher value
# [7] = HTB85 osteosarcoma cell growth inhibition, synergistic combos for chromothripsis tumors, BGB or cisplatin IC20 combos (AID 1671453; in the data active = inhibition above about 80%;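 also: cells exposed for 96 hours before readout; 0% = vehicle DMSO and 100% = high DMSO killing control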); conditions: HTB85 osteosarcoma cells, drug combinations, stronger effect = higher value
# [8] = MDA-MB-436 breast carcinoma cell growth inhibition, synergistic combos for chromothripsis tumors, BGB or cisplatin combos (AID 1671458; call rule not given here;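 also: cells exposed for 96 hours; 0% = vehicle DMSO and 100% = killing by high DMSO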); conditions: MDA-MB-436 breast carcinoma growth inhibition, drug combinations, stronger effect = higher value
# [9] = growth inhibition of BT084 medulloblastoma cells, cell-based, ICGC_MB145, cisplatin and BGB IC40 combos (AID 1671461; in the data active = inhibition above about 80%;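 also: cells exposed to drugs for 96 hours; 0% = vehicle DMSO and 100% = high DMSO full killing control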); conditions: drug combinations, stronger effect = higher value
# [10] = growth inhibition of RCMB18 medulloblastoma cells, cell-based, cisplatin and BGB IC40 combos (AID 1671462; in the data active = inhibition above about 80%;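 also: cells exposed to compound for four days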); conditions: stronger effect = higher value
# [11] = growth inhibition of CRL1545 osteosarcoma cells, cell-based, cisplatin and BGB IC20 combos (AID 1671464; in the data active = inhibition above about 80%;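 also: cells exposed to compound for 96 hours before readout; 0% = vehicle DMSO and 100% = high DMSO killing control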); conditions: stronger effect = higher value
# [12] = circadian clock period modulators, cell-based, LOPAC library, luminescence reporter (AID 2774; call rule not given here;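 also: values are relative to mean of DMSO wells on each plate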); conditions: circadian reporter cells, at 7 µM, actives lie on both sides
# [13] = system: Hepatitis C virus NS3 helicase; assay: HCV NS3 helicase inhibitors, primary screen, biochemical, fluorescence polarization, LOPAC1280 library (AID 687035; in the data active = inhibition above about 37%); conditions: Purified HCV NS3 helicase, Cy5-dT15 ssDNA binding fluorescence polarization; stronger effect = higher value; concentration not given here
# [14] = Cy5 fluorescence quenching or enhancement artefacts, artefact control for HCV NS3 helicase inhibitor project, biochemical, LOPAC1280 (AID 687037; call rule not given here); conditions: Cy5-DNA-NS3h complex fluorescence interference counterscreen
# [15] = phospholipid biosynthesis inhibitors in animal cells, primary screen, cell-based, LOPAC library, screen 4 (AID 1347384; call rule not given here); conditions: phospholipid biosynthesis inhibition screen, at 10 µM
# [16] = target: Mitogen-activated protein kinase 7 (Homo sapiens) (UniProt Q13164); assay: ERK5 transactivation activators in reporter cells, primary screen, cell-based, HTS (AID 1508626;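 active = luciferase signal above three times the same-plate solvent-only control wells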;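 also: luciferase driven by Gal4-ERK5 fusion binding five Gal4 sites before minimal TATA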); conditions: HeLa Gal4-ERK5 transactivation, 18 h, at 5 µM, stronger effect = higher value
# Sequence of Mitogen-activated protein kinase 7 (Homo sapiens) (Q13164 whole entry, looked up, the tested form may be a part): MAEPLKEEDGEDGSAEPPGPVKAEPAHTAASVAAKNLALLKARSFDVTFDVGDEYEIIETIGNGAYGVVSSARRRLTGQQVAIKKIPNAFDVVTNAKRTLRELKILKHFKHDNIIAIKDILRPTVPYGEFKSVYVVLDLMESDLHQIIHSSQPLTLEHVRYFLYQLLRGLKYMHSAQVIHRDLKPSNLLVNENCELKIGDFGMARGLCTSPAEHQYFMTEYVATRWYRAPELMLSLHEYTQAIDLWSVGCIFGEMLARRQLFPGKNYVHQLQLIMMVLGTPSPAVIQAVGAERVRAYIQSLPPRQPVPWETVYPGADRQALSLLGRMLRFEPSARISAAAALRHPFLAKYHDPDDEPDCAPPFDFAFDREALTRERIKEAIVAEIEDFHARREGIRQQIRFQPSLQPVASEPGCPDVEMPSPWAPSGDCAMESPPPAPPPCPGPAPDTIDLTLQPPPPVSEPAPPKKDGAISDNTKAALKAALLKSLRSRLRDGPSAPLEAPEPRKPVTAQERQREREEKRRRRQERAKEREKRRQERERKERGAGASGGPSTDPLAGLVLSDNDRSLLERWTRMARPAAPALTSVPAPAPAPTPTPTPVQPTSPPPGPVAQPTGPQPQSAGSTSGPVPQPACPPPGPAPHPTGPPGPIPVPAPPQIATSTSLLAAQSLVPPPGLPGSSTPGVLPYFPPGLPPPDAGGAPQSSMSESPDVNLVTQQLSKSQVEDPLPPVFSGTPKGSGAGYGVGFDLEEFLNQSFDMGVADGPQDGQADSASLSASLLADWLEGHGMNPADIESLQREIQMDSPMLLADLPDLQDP
# [17] = SU-DIPG-VI glioma cell viability, MIPE4.0 library, CellTiter-Glo luminescence, qHTS (AID 1347066); conditions: CellTiter-Glo ATP luminescence;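 also: cells exposed to compound for 48 hours before readout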
# [18] = JHH-DIPG-1 glioma cell viability, MIPE5.0 library, CellTiter-Glo luminescence, qHTS (AID 1347067; cut-off not given, nearly all actives have AC50 up to about 26 µM;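 also: cells exposed to compound for 48 hours before readout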); conditions: JHH-DIPG-1 glioma viability, CellTiter-Glo ATP luminescence
# [19] = hESC survival regulators, cell-based (AID 493140; call rule not given here;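 also: cells exposed to compounds for four days before counting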); conditions: human embryonic stem cell survival screen; stronger effect = higher value
# [20] = modifiers of HSF1 nuclear foci, imaging, Selleck Cancer Library (AID 1347162; in the data active = plate-normalised HSF1 focus index below about 0.46); conditions: human cells, at 10 µM; SSMD: measured here: HSF1 foci SSMD mean; cell count: measured here: cell number; plate-normalised HSF1 focus index: stronger effect = lower value
# [21] = measured here: with BGB IC20 combination, at 0.5 µM
# [22] = measured here: with cisplatin IC20 combination, at 0.5 µM
smiles,measurement,setting,value
C[C@@H](CN1CC(=O)NC(=O)C1)N1CC(=O)NC(=O)C1,outcome,[1],inactive
same,outcome,[2],inactive
same,outcome,[3],inactive
same,inhibition,"[4]; at 0.5 µM, stronger effect = higher value",-25.4% (inactive)
same,inhibition,"[4]; measured here: combination with BGB IC20, at 0.005 µM",7.12%
same,inhibition,"[4]; measured here: combination with BGB IC40, at 0.005 µM",4.81%
same,inhibition,"[4]; measured here: combination with BGB IC40, at 0.05 µM",-36.6%
same,inhibition,"[4]; measured here: combination with cisplatin, at 0.5 µM, stronger effect = higher value",-24.5%
same,inhibition,"[4]; measured here: combination with cisplatin, at 5 µM, stronger effect = higher value",-14.8%
same,inhibition,"[5]; BGB combo, at 5 µM",79.1%
same,inhibition,[5]; at 0.5 µM,-24% (inactive)
same,inhibition,"[5]; cisplatin combo, at 5 µM",-19.4%
same,inhibition,[5]; [21],-11.3%
same,inhibition,[5]; [22],-36.9%
same,inhibition,"[5]; single agent, at 5 µM",13.8%
same,inhibition,"[6]; BGB IC20 combo, at 0.005 µM",-2.91%
same,inhibition,"[6]; BGB IC40 combo, at 0.005 µM",-23%
same,inhibition,"[6]; BGB IC40 combo, at 0.05 µM",11.5%
same,inhibition,[6]; at 0.5 µM,-30.5% (inactive)
same,inhibition,"[6]; cisplatin combo, at 0.05 µM",8.27%
same,inhibition,"[6]; cisplatin combo, at 0.5 µM",-19.9%
same,inhibition,"[6]; cisplatin combo, at 5 µM",-27.8%
same,inhibition,"[6]; measured here: 5 uM single agent, at 5 µM",-8.08%
same,inhibition,[7]; at 0.5 µM,-26.1% (inactive)
same,inhibition,"[7]; measured here: with BGB IC20, at 0.5 µM",-21.1%
same,inhibition,"[7]; measured here: with BGB IC20, at 5 µM",-21.1%
same,inhibition,"[7]; measured here: with cisplatin IC20, at 0.5 µM",-39.6%
same,inhibition,"[7]; measured here: with cisplatin IC20, at 5 µM",-43.4%
same,inhibition,"[7]; single agent, at 5 µM",-10%
same,inhibition,[8]; at 0.5 µM,-7.66% (inactive)
same,inhibition,"[8]; measured here: BGB combination, at 0.5 µM",2.41%
same,inhibition,"[8]; measured here: BGB combination, at 5 µM",-3.41%
same,inhibition,"[8]; measured here: cisplatin combination, at 0.5 µM",-18.8%
same,inhibition,"[8]; measured here: cisplatin combination, at 5 µM",-28.2%
same,inhibition,[9]; at 0.5 µM,-9.97% (inactive)
same,inhibition,"[9]; cisplatin combination, at 0.5 µM",-43.1%
same,inhibition,"[9]; cisplatin combination, at 5 µM",-2.65%
same,inhibition,"[9]; measured here: BGB IC40 combination 0.05 uM, at 0.05 µM",19.5%
same,inhibition,"[9]; single agent, at 5 µM",-11.9%
same,inhibition,[10]; at 0.5 µM,-20.1% (inactive)
same,inhibition,"[10]; cisplatin combo, at 5 µM",-55.6%
same,inhibition,"[10]; measured here: BGB IC40 combination, at 0.05 µM",-8.51%
same,inhibition,"[10]; measured here: combination with cisplatin, at 0.5 µM",-37.1%
same,inhibition,"[10]; single agent, at 5 µM",-16.8%
same,inhibition,[11]; at 0.5 µM,-44.1% (inactive)
same,inhibition,[11]; [21],-33.6%
same,inhibition,[11]; [22],-51.8%
same,inhibition,"[11]; single agent, at 0.05 µM",-57.8%
same,inhibition,"[11]; single agent, at 5 µM",-52.7%
CCOC(=O)c1cnc2c(cnn2CC)c1NN=C(C)C,period change,[12],0.065 h (inactive)
same,inhibition,[13],-2% (inactive)
same,fluorescence ratio (interference),[14],1 (inactive)
same,outcome,[15],inactive
CN1CCC[C@@H]1Cc1c[nH]c2ccc(CCS(=O)(=O)c3ccccc3)cc12,outcome,[15],inactive
same,luciferase signal,[16],48 AU (inactive)
c1cc(CN2CCCCC2)cc(OCCCNc2nc3ccccc3s2)c1,period change,[12],-0.085 h (inactive)
same,inhibition,[13],-2% (inactive)
same,fluorescence ratio (interference),[14],1 (inactive)
same,outcome,[15],inactive
CC(C)C(=O)c1c(C(C)C)nn2ccccc12,period change,[12],-0.095 h (inactive)
same,inhibition,[13],-1% (inactive)
same,fluorescence ratio (interference),[14],1 (inactive)
same,outcome,[15],inactive
Cc1[nH]c(=O)c(C#N)cc1-c1ccc2nccn2c1,inhibition,[13],-1% (inactive)
same,fluorescence ratio (interference),[14],1 (inactive)
same,outcome,[1],inactive
same,outcome,[3],inactive
same,outcome,[17],inactive
same,outcome,[18],inactive
same,outcome,[15],inactive
CNCCC(Oc1ccccc1OC)c1ccccc1 (stereo unspecified),period change,[12],-0.31 h (inactive)
same,survival,[19],0.917 (inactive)
same,inhibition,[13],-6% (inactive)
same,fluorescence ratio (interference),[14],0.9 (inactive)
same,outcome,[15],inactive
CSCC[C@H](NC(=O)[C@H](Cc1c[nH]c2ccccc12)NC(=O)CCNC(=O)OC(C)(C)C)C(=O)N[C@@H](CC(=O)O)C(=O)N[C@@H](Cc1ccccc1)C(N)=O,outcome,[1],inactive
same,outcome,[2],inactive
same,outcome,[3],inactive
same,outcome,[17],inactive
same,outcome,[18],inactive
O=C(NOCC1CC1)c1ccc(F)c(F)c1Nc1ccc(I)cc1Cl,AC50,[1],20.9 µM (active)
same,AC50,[2],3.32 µM (active)
same,AC50,[3],2.35 µM (active)
same,AC50,[17],10.5 µM (active)
same,AC50,[18],1.86 µM (active)
O=C(O)C(=O)Nc1cccc(-c2nn[nH]n2)c1,outcome,[1],inactive
same,outcome,[3],inactive
same,outcome,[17],inactive
same,outcome,[18],inactive
CCN[C@H]1C[C@H](C)S(=O)(=O)c2sc(S(N)(=O)=O)cc21,survival,[19],14.7 (inactive)
same,outcome,[1],inactive
same,outcome,[2],inactive
same,outcome,[3],inactive
same,outcome,[17],inactive
same,outcome,[18],inactive
same,SSMD,[20],2.68
same,cell count,[20],6990
same,plate-normalised HSF1 focus index,[20],1.14 (inactive)
CC(C)CC(=O)N[C@H](C(=O)N[C@H](C(=O)N[C@@H](CC(C)C)[C@@H](O)CC(=O)N[C@@H](C)C(=O)N[C@@H](CC(C)C)[C@@H](O)CC(=O)O)C(C)C)C(C)C (Isovaleryl-VV[Sta]A[Sta]-OH),outcome,[1],inactive
same,outcome,[2],inactive
same,outcome,[3],inactive
same,outcome,[17],inactive
same,outcome,[18],inactive
Nc1ccn(C[C@@H](CO)OCP(=O)(O)O)c(=O)n1,outcome,[1],inactive
same,outcome,[2],inactive
same,outcome,[3],inactive
same,outcome,[17],inactive
same,outcome,[18],inactive
CC(=O)SC[C@@H](C)C(=O)N1CCC[C@H]1C(=O)N[C@@H](Cc1ccccc1)C(=O)O,outcome,[1],inactive
same,outcome,[17],inactive
same,outcome,[18],inactive
C[C@H]1C[C@H]2[C@@H]3CCC4=CC(=O)C=C[C@]4(C)[C@H]3C(=O)C[C@]2(C)[C@@]1(O)C(=O)CO,outcome,[1],inactive
same,outcome,[3],inactive
same,outcome,[17],inactive
same,outcome,[18],inactive
C[C@@H](NCCCc1cccc(C(F)(F)F)c1)c1cccc2ccccc12,outcome,[1],inactive
same,AC50,[2],18.6 µM (active)
same,AC50,[3],14.8 µM (active)
same,outcome,[17],inactive
same,AC50,[18],16.6 µM (active)
Cc1oc(=O)oc1CN1CCN(c2cc3c(cc2F)c(=O)c(C(=O)O)c2n3C(C)S2)CC1 (stereo unspecified),outcome,[1],inactive
same,outcome,[2],inactive
same,outcome,[3],inactive
same,outcome,[17],inactive
same,outcome,[18],inactive
CC(=O)[C@H]1CC[C@H]2[C@@H]3CC=C4C[C@@H](O)CC[C@]4(C)[C@H]3CC[C@]12C,survival,[19],9.33 (inactive)
same,outcome,[1],inactive
same,outcome,[2],inactive
same,outcome,[17],inactive
same,outcome,[18],inactive
same,luciferase signal,[16],44 AU (inactive)

# Reference: PubChem BioAssay
